PubChem BioAssay AID463173 (ICCB-Longwood Screening Facility, Harvard Medical School, 2010)
Out of some 52,000 compounds screened, about 4,300 (8.3%) were called active. The sample as a whole holds a higher share of actives than the screen did. Unmarked numbers belong to inactive results. Cut-off read from the data, not from the text of the source: active = survival mostly below about 52% (no sharp cut-off); inactive = mostly above about 56%.

tested on: DeltatarO mutant; test: S. aureus survival, RN4220 and DeltatarO strains – OD600, teichoic acid synthesis inhibitors, primary screen (AID 463173); conditions: S. aureus RN4220 wild type/DeltatarO growth, OD600, 18 h, hits give low values, screened at 18.75 µg/mL (by protocol)

Row | Structure (SMILES) | survival
1 | N#Cc1c(NC(=O)C2CC(=O)NN2Cc2ccccc2)sc2c1CCCC2 (stereo not drawn) | 82%
2 | CNC(=S)N1CCN(C(=O)/C(=C/c2ccc(F)cc2)NC(C)=O)CC1 | 95%
3 | COc1ccc(C(=O)N2c3ccccc3C(C)(c3ccc(Cl)cc3)CC2(C)C)cc1 (stereo not drawn) | 11% (active)
4 | CC(=O)N1CCc2c(sc3c2c(=O)n(-c2ccccc2)c(=O)n3CC(=O)Nc2ccccc2C)C1 | 71%
5 | O=c1cc(CSc2nnc(COc3ccccc3)o2)c2ccccc2[nH]1 | 107%
6 | CCOC(=O)C(=O)NCC(c1cccnc1)N1CCN(c2ccccc2)CC1 (stereo not drawn) | 65% (active)
7 | COc1ccc2c(c1)c(CC(=O)Nc1cc(C)c(OC)c(C)c1)c(C)n2C(=O)c1ccc(Cl)cc1 | 71%
8 | O=S(=O)(Nc1cccc(-c2ccc(N3CCCC3)nn2)c1)c1ccc(F)c(C(F)(F)F)c1 | 71%
9 | CCc1ccc(CN(C(=O)Nc2cccc(Cl)c2)c2ccccn2)cc1 | 94%
10 | O=C(Nc1ccccc1-c1ccccc1)NC1CCN(CC(=O)N2CCOCC2)CC1 | 73%
11 | CC1CCc2c(sc(NC(=O)c3ccccc3)c2C(=O)Nc2ccccc2)C1 (stereo not drawn) | 42% (active)
12 | Cc1ccc2[nH]c3c(=O)n(CC(=O)N(C)c4cc(Cl)ccc4C)ncc3c2c1 | 89%
13 | CCOc1ccccc1NC(=O)NCc1noc2ccc(C)cc12 | 35% (active)
14 | Fc1cccc(Cl)c1CNCCSc1nnnn1-c1ccccc1 | 79%
15 | CCOC(=O)c1cc2c(=O)n3ccccc3nc2n(Cc2ccco2)c1=NC(=O)c1c(F)cccc1Cl | 42%
16 | Cc1ccc2nc(-c3ccccc3O)c(Nc3ccccc3C)n2c1 | 92%
17 | Cc1nn(Cc2ccc(Cl)cc2)c(C)c1NC(=O)c1noc2c1CCc1ccccc1-2 | 31% (active)
18 | CCOc1ccc(C(=O)Nc2ccc3oc(-c4ccc(Br)cc4)nc3c2)cc1 | 68%
19 | CC(=O)c1ccc(NC(=O)COc2ccccc2-c2nc(-c3ccccc3)no2)cc1 | 48%
20 | CCOc1cc(C(=O)Nc2cccc(-c3nc4ccccc4o3)c2)cc(OCC)c1OCC | 51%
21 | CC(C(=O)c1ccccc1)C1(O)C(=O)Nc2ccccc21 (stereo not drawn) | 94%
22 | CCCCNC(=O)C1CCN(S(=O)(=O)c2ccc3c(ccn3CC)c2)CC1 | 99%
23 | O=C(Cn1cnc2nc3c(cc2c1=O)CCCC3)Nc1ccc(F)cc1Cl | 88%
24 | COc1ccc(-c2nc3ccccc3o2)cc1NC(=O)c1cc([N+](=O)[O-])ccc1N1CCOCC1 | 44% (active)
25 | O=C(Cc1ccccc1)Nc1sc2c(c1C(=O)Nc1cccc(Cl)c1)CCCCC2 | 65%

Row | Structure (SMILES) | survival
26 | O=C(CSC1=Nc2ccccc2C2=NC(Cc3ccccc3)C(=O)N12)Nc1ccccc1 (stereo not drawn) | 74%
27 | O=C(CC1(O)C(=O)N(CCc2ccccc2)c2ccc(Br)cc21)c1ccccc1O (stereo not drawn) | 40% (active)
28 | CCOC(=O)c1c(NC(=O)COc2cccc(C)c2C)sc2c1CCC(CC)C2 (stereo not drawn) | 59%
29 | Cc1ccc(Cn2c(C(=O)O)c(CNCCc3cccs3)c3ccc(C)cc32)cc1 | 82%
30 | CCOC(=O)COc1ccc(CC)cc1C(=O)c1ccn2nc(-c3ccc(C)cc3)cc2n1 | 75%
31 | CC(=O)c1ccc(Nc2cc(C)nc3nc(Cc4ccccc4)nn23)cc1 | 64%
32 | COc1ccccc1OCc1nc(C#N)c(NCc2ccc(C)cc2)o1 | 83%
33 | COc1ccc(C2C(C(=O)Nc3ccccc3)=C(C)Nc3c(C(=O)Nc4ccccc4)cnn32)cc1 (stereo not drawn) | 126%
34 | COc1ccc(-c2[nH]c(-c3cccc(OC)c3)nc2SCC(=O)Nc2ccc3c(c2)OCO3)cc1 | 55%
35 | CCSc1nc(-c2ccc(Cl)cc2)nc2c1Cc1c(CO)cnc(C)c1O2 | 39% (active)
36 | COC(=O)c1c(N)n(-c2ccc(OC)c(Cl)c2)c2nc3ccccc3nc12 | 93%
37 | Fc1cccc(-c2nnn3c2nc(NC2CCCCC2)c2ccccc23)c1 | 59%
38 | CCn1c2ccccc2c2cc(NC(=O)COc3cc(C)c(Cl)c(C)c3)ccc21 | 50% (active)
39 | CC(C)c1cc(-c2nc(-c3ccc(Br)cc3)no2)n[nH]1 | 95%
40 | Oc1ccc(-c2nnc(SCc3ccc(Cl)cc3)o2)cc1 | 89%
41 | Cc1ccc(NC(=O)Cn2cc(C(=O)C3CC3)c3ccccc32)c(C)c1 | 90%
42 | CC1CCC(NC(=O)c2ccc(CSc3nc4ccncc4n3Cc3ccc(F)cc3)cc2)CC1 (stereo not drawn) | 59%
43 | CCN(CCCNC(=O)c1cc2cc3cc(C)ccc3nc2s1)c1cccc(C)c1 | 102%
44 | Cc1nn(C(=O)c2ccccc2F)c(C)c1S(=O)(=O)N1CCCCCC1 | 83%
45 | Cn1cnc(S(=O)(=O)N2CCC(C(=O)NCc3ccc(Cl)cc3)CC2)c1 | 101%
46 | COc1ccc(N2CCN(C(=O)CCn3nc(C)c(S(=O)(=O)N4CCCC4)c3C)CC2)cc1 | 73%
47 | Cc1ccc2oc(-c3ccc(Cl)c(NC(=O)c4ccc(-c5ccccc5[N+](=O)[O-])o4)c3)nc2c1 | 74%
48 | Cc1ccc2nc(-c3ccc(NC(=O)C(F)(F)F)cc3)sc2c1 | 98%
49 | COc1ccc(-c2cc(C(=O)OCC(=O)c3ccc(C)cc3)c3cccc(Cl)c3n2)cc1 | 65%
50 | CCN(C(=O)Cn1nnc2sc3c(c2c1=O)CCC(C(C)(C)C)C3)c1cccc(C)c1 (stereo not drawn) | 78%

Row | Structure (SMILES) | survival
51 | O=C(NCCc1ccc(Cl)cc1)c1ccc(CS(=O)Cc2cccc(Cl)c2)o1 (stereo not drawn) | 38% (active)
52 | CCCC1CC(C)(/C(C)=N\NC(N)=S)OC1=O (stereo not drawn) | 98%
53 | CCCCCOc1ccc(C(=O)CCN2CCOCC2)cc1 | 90%
54 | Cc1cc(C)n(CC(C)O)c(=O)c1C#N (stereo not drawn) | 108%
55 | Cc1cc(C)cc(NC(=O)Cc2noc3ccccc23)c1 | 54% (active)
56 | CC(NC(=O)c1ccc2c(c1)CCN2S(=O)(=O)c1ccccc1)c1ccccc1 (stereo not drawn) | 37% (active)
57 | COc1ccccc1/C=C(\C#N)C(=O)NCC1CCCO1 (stereo not drawn) | 129%
58 | N#Cc1c(C(F)(F)F)cc(=O)n2c1[nH]c1ccccc12 | 37% (active)
59 | N#C/C(=C\c1ccc(Cl)cc1)C(=O)NCC1CCCO1 (stereo not drawn) | 44% (active)
60 | Cn1cc(C(=O)N2CCN(c3cccc(Cl)c3)CC2)c(=O)c2cc(S(=O)(=O)N3CCCC3)ccc21 | 128%
61 | COCCCNC(=O)CSc1nc2c(sc3ccccc32)c(=O)n1CCc1ccc(OC)c(OC)c1 | -4% (active)
62 | COc1cccc(OCc2cc(=O)n3cc(C)sc3n2)c1 | 40% (active)
63 | CCCn1c(SCC(O)c2ccccc2)nc2ccccc21 (stereo not drawn) | 86%
64 | CCOC(=O)c1ccc(N2C(=O)c3[nH]nc(-c4ccc(C)cc4)c3C2c2ccc(O)c(OCC)c2)cc1 (stereo not drawn) | 87%
65 | Cc1ccc(C(=O)c2cn(Cc3c(F)cccc3Cl)c3nc(C)ccc3c2=O)cc1 | 62%
66 | COc1ccc(C(=O)N2CCC(C(=O)Nc3ccc(Cl)cc3)CC2)cc1 | 127%
67 | O=C(CCC1N=C2c3ccccc3N=C(SCc3ccc(F)cc3)N2C1=O)N1CCN(c2ccccc2)CC1 (stereo not drawn) | 57%
68 | Cc1cc(NC(=O)CSc2nc3c([nH]c4ccccc43)c(=O)n2-c2cccc(Cl)c2)no1 | 73%
69 | CC(=O)Nc1cccc(-c2nnc(SCC(=O)c3ccc([N+](=O)[O-])cc3)o2)c1 | 130%
70 | CC[N+](C)(C)Cc1ccco1 | 80%
71 | Fc1ccccc1N1CCN(c2ncnc3c2nc2n3CCCC2)CC1 | 84%
72 | CCCn1c(CN2CCN(c3ccc(OC)cc3)CC2)nc2c1c(=O)[nH]c(=O)n2C | 91%
73 | CC(=O)Nc1nonc1NC(C)=O | 87%
74 | COc1cccc(NC(=O)c2sc3nc(C)c(C(=O)Nc4ccc(C)cc4C)c(-c4ccc(C)o4)c3c2N)c1 | 39% (active)
75 | CCOc1ccc(N(Cc2ccccc2)C(=O)c2nc(S(C)(=O)=O)ncc2Cl)cc1 | 24% (active)

Row | Structure (SMILES) | survival
76 | Oc1ccccc1-c1nc(/C=C/c2ccccc2Cl)no1 | 67%
77 | CCc1ccc(C2CC(=O)N(c3cccc(C(F)(F)F)c3)C3=C2C(=O)OC3)cc1 (stereo not drawn) | 57% (active)
78 | COc1ccc(N(C(=O)c2ccc(Cl)cc2)S(=O)(=O)c2ccc(C)cc2)cc1 | 68%
79 | CCOc1ccccc1Nc1sc(C(=O)c2ccc(Cl)cc2)c(N)c1S(=O)(=O)c1ccccc1 | 25% (active)
80 | O=C(NCc1ccccc1)c1cc2sccc2n1Cc1ccc(F)cc1 | 88%
81 | CCCn1c2ccccc2c2cnn(CC(=O)NCc3ccccc3Cl)c(=O)c21 | 108%
82 | Cc1ccc(-n2ncc(C(=O)N3CCN(c4ncccn4)CC3)c2C2CCN(C(=O)OC(C)(C)C)CC2)cc1 | 80%
83 | CC(=O)c1cccc(NC(=O)c2oc3c(c2C)-c2nn(Cc4ccc(Cl)cc4)cc2CC3)c1 | 64%
84 | c1ccc(Nc2nc(-c3ccncc3)cs2)cc1 | 100%
85 | CCOc1ccc(-n2ccnc2SCC(=O)Nc2ccc3c(c2)OCO3)cc1 | 81%
86 | CCOC(=O)c1[nH]c(Cc2[nH]c(C(=O)OCC)c(C)c2CC(=O)OC)c(CCC(=O)OC)c1C | 70%
87 | Cc1cccc(Cn2c(SCc3ccc(C(=O)NCCc4ccccc4)cc3)nc3cccnc32)c1 | 115%
88 | COc1ccc(Cn2c(CNS(=O)(=O)c3ccc4c(c3)CCCC4)nc3cccnc32)cc1 | 128%
89 | Cc1ccc(-n2ncc(C(=O)NCc3cccs3)c2C2CCN(C(=O)OC(C)(C)C)CC2)cc1C | 91%
90 | COc1ccccc1OCCn1c(C(C)Oc2ccccc2)nc2ccccc21 (stereo not drawn) | 66%
91 | COc1cccc(-n2c(SCC(N)=O)nc3c(oc4ccccc43)c2=O)c1 | 67%
92 | COc1ccc(NC(=O)c2cc(S(=O)(=O)N3CCCCCC3)cn2C)c(OC)c1 | 80%
93 | CC1CCCN(C(=O)c2cc3c(Cl)nc4ccccc4c3s2)C1 (stereo not drawn) | -5% (active)
94 | Cc1ccc(Cl)cc1N1CCN(C(=O)c2ccc3c(c2)N(Cc2ccc(F)cc2)CCS3)CC1 | 73%
95 | CCOc1ccc(-n2c(SCC(=O)N3CCCC3)nc3c([nH]c4ccccc43)c2=O)cc1 | 98%
96 | CCN(CC)CC(C)CNC(=O)c1cc(-c2ccc(Br)s2)nc2ccccc12 (stereo not drawn) | 31% (active)
97 | CCCCOc1ccc(C(=O)N2CC(=O)Nc3ccc(Br)cc3C2c2ccc(F)cc2)cc1 (stereo not drawn) | 39% (active)
98 | CCOc1ccc(CCNS(=O)(=O)c2cc(Br)cc3c2N(C(C)=O)CC3)cc1OCC | 103%
